Results filed as inconclusive are left out. Unmarked numbers belong to inactive results. Calls come from the whole dose curve; as a rule, active = well fitted curve in the direction sought with a large enough effect; inconclusive = small, poorly fitted or top-dose-only effect, or another doubt; inactive = no such curve, though single readings can be large or run the other way.
Assay: qHTS Assay for Identifying Gametocytocidal Compounds (AID 743244);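 note: actives lower the fluorescent signal which means gametocytes are killed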
Settings: P. falciparum 3D7 stage III-V gametocytes, alamarBlue, 72 h; max response: stronger effect = lower value
Procedure, shortened: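 Stage III–V gametocytes of P. falciparum 3D7 were seeded at 20,000 cells/well onto pre-dispensed compounds. After 72 h, 37 °C, 5% CO2, alamarBlue was added for another 24 h.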
For `CCC(=O)OCC(=O)[C@@]1(OC(=O)CC)[C@H](C)C[C@H]2[C@H]3[C@H]([C@@H](O)C[C@@]21C)[C@@]1(C)C=CC(=O)C=C1C[C@H]3Cl`, the max response was -4.51%. Compound `COCC(=O)Nc1cc(Sc2ccccc2)ccc1N=C(NC(=O)OC)NC(=O)OC` has a max response of -1.05%. For `OCCO[C@@H]1[C@@H](O)[C@H](O)[C@@H](CO)O[C@@H]1O`, the max response was 18.7%. `CC(C)NCC1CCc2cc(CO)c([N+](=O)[O-])cc2N1` (stereo unspecified) showed a max response of -6.43%. With `CN1C(=O)CN2CCc3ccccc3C2c2cc(Cl)ccc21` (stereo unspecified) the max response was 0.102%. `C[C@H](CCC(=O)O)[C@H]1CC[C@H]2[C@@H]3[C@H](O)C[C@@H]4C[C@H](O)CC[C@]4(C)[C@H]3CC[C@]12C` gave a max response of 11%.

Reference: PubChem BioAssay (NCATS)
% is set by controls: 0 for no effect and ±100 for the full control effect.
